Laboratory results as given in PubChem BioAssay.
Calls of active or inactive are those of the source.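 How the source made its calls: active means GFP response above 150% of the DMSO level; inconclusive means fewer than 70 events counted for a yeast strain; inactive means the rest.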

Experiment: AGP1-GFP expression modulators, hit retest, confirmation, cell-based, flow cytometry, S. cerevisiae, cherry picks (AID 2273);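 further: median GFP channel fluorescence over the whole cell population gate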
Details: S. cerevisiae AGP1-GFP strain, 3 h, at 10 µM

GFP response, % of DMSO, inactive:
O=C(COC(=O)c1n[nH]c2ccccc12)c1cccc(Br)c1 102%
Cc1c(C(=O)Nc2ccccc2)cnn1-c1ccccc1 96.8%
Oc1c(CN2CCN(c3ccccc3)CC2)cc(Br)c2cccnc12 81.5%
NC(=O)c1ccccc1-c1nc(-c2ccccc2)no1 102%
CC(C(=O)O)n1nc(-c2ccccc2)c2ccccc21 (stereo not given) 102%
COc1cc(/C=C2/N=C(c3ccccc3)OC2=O)c(F)cc1OCc1ccccc1 108%
COc1ccc(-c2nn(-c3ccccc3)cc2C(=O)NC(=S)NNC(=O)c2ccncc2)cc1 101%
CCOC(=O)Cc1csc(NC(=O)CCCCCN2C(=O)c3cccc4cccc(c34)C2=O)n1 98.2%
COC(=O)c1ccc(/C=C/C(=O)c2cccc(OC)c2)cc1 101%
Cc1[nH][nH]c(=O)c1C(c1ccc(N(C)C)c(Br)c1)c1c(C)[nH][nH]c1=O 105%
Cc1ccc(CCN2CC(C(=O)NCCCN(C)Cc3ccccc3)CC2=O)cc1 (stereo not given) 103%
COc1ccc(NC(=O)C2CCN(S(=O)(=O)c3ccc(OC)c(OC)c3)CC2)c(OC)c1 100%
CN1CCc2c(sc3c2C(=O)NC(c2ccc4c(c2)OCO4)N3)C1 (stereo not given) 102%
Nc1cccnc1S(=O)(=O)c1ccccc1 98.5%
N#Cc1ccccc1Cn1cc(/C=C/[N+](=O)[O-])c2ccccc21 104%
CN(c1ccccc1)S(=O)(=O)c1ccc(C(=O)Nc2nnc(-c3ccc(F)cc3)o2)cc1 106%
Cc1ccc(C)c(N2CCN(C(=O)c3ccccc3Br)CC2)c1 98.8%
CCOC(=O)C(=CNNc1cccc(Cl)c1)C(=O)OCC 103%
O=C(c1ccccc1F)N1CCN(c2ccccc2)CC1 95.2%
O=C(C1CCN(Cc2nc(Cc3cccc(F)c3)no2)CC1)N1CCOCC1 103%
COC(=O)c1ccc(/C=N\NC(=O)c2ccc(C)cc2Cl)cc1 96.4%
CCNC(=O)c1ccccc1-c1nc(-c2ccccc2Cl)no1 98.6%
O=C(OCC(=O)N1CCN(C(=O)c2ccco2)CC1)c1cc(-c2ccc(Cl)c(Cl)c2Cl)nc2ccccc12 116%
c1ccc(CSc2ccc(-c3ccccn3)nn2)cc1 96.7%
N#C/C(=C\c1c(N2CCCCCC2)nc2ccccn2c1=O)C(=O)NCc1ccco1 95.6%
Cc1ccc(Nc2c(-c3ccccn3)nc3ccc(C)cn23)cc1 82.9%
Cc1ccc(-c2csc3ncn(Cc4ccc(C(=O)O)cc4)c(=O)c23)cc1C 116%
CCOC(=O)c1ccc(NC(=O)CCc2nc(-c3ccc(Cl)cc3)no2)cc1 95.4%
O=C(Nc1cc(Sc2ccccn2)cc([N+](=O)[O-])c1)c1ccc([N+](=O)[O-])cc1 104%
O=C1c2ccccc2C(=O)N1OS(=O)(=O)c1ccc(F)cc1 102%
Cc1ccc(N2CCN(C(=O)c3ccccc3Br)CC2)c(C)c1 92.1%
CCCc1[nH]nc2c1C1(C(=O)N(C(C)C)c3ccccc31)C(C#N)=C(N)O2 (stereo not given) 99.1%
O=C1c2cccc3c([N+](=O)[O-])ccc(c23)C(=O)N1O 132%
COC(=O)Cn1nc(-c2ccccc2)c2cc(Cl)ccc21 102%
O=C1C(Cl)=C(NCCc2ccccc2)C(=O)N1CCc1ccccc1 103%
O=c1c(-c2ccc(Cl)cc2)[n+]([O-])c2ccccc2n1O 93%
CCc1ccccc1OCc1nnc(N)s1 102%
Cc1ccc(/C=C2/SC(=S)N(C3CCCCC3)C2=O)o1 106%
O=C(Cn1cc(/C=C\[N+](=O)[O-])c2ccccc21)Nc1ccccc1 94.7%
Cc1nnc(NC(=O)c2ccc(S(=O)(=O)N3CCCCCC3)cc2)o1 99%

Experiment: modulators of CIT2-GFP expression in yeast, confirmation, S. cerevisiae, GFP fusion, cherry picks, mother/daughter gates (AID 2274)
Details: S. cerevisiae CIT2-GFP strain, flow cytometry, 3 h; at 10 µM; stronger effect = higher value

GFP response, % of DMSO, active:
O=C1c2cccc3c([N+](=O)[O-])ccc(c23)C(=O)N1O 256%

GFP response, % of DMSO, inactive:
O=C(COC(=O)c1n[nH]c2ccccc12)c1cccc(Br)c1 100%
Cc1c(C(=O)Nc2ccccc2)cnn1-c1ccccc1 104%
Oc1c(CN2CCN(c3ccccc3)CC2)cc(Br)c2cccnc12 103%
NC(=O)c1ccccc1-c1nc(-c2ccccc2)no1 105%
CC(C(=O)O)n1nc(-c2ccccc2)c2ccccc21 (stereo not given) 102%
COc1cc(/C=C2/N=C(c3ccccc3)OC2=O)c(F)cc1OCc1ccccc1 106%
COc1ccc(-c2nn(-c3ccccc3)cc2C(=O)NC(=S)NNC(=O)c2ccncc2)cc1 107%
CCOC(=O)Cc1csc(NC(=O)CCCCCN2C(=O)c3cccc4cccc(c34)C2=O)n1 102%
COC(=O)c1ccc(/C=C/C(=O)c2cccc(OC)c2)cc1 103%
Cc1[nH][nH]c(=O)c1C(c1ccc(N(C)C)c(Br)c1)c1c(C)[nH][nH]c1=O 96.4%
Cc1ccc(CCN2CC(C(=O)NCCCN(C)Cc3ccccc3)CC2=O)cc1 (stereo not given) 98.6%
COc1ccc(NC(=O)C2CCN(S(=O)(=O)c3ccc(OC)c(OC)c3)CC2)c(OC)c1 103%
CN1CCc2c(sc3c2C(=O)NC(c2ccc4c(c2)OCO4)N3)C1 (stereo not given) 102%
Nc1cccnc1S(=O)(=O)c1ccccc1 99.1%
N#Cc1ccccc1Cn1cc(/C=C/[N+](=O)[O-])c2ccccc21 97.2%
CN(c1ccccc1)S(=O)(=O)c1ccc(C(=O)Nc2nnc(-c3ccc(F)cc3)o2)cc1 131%
Cc1ccc(C)c(N2CCN(C(=O)c3ccccc3Br)CC2)c1 106%
CCOC(=O)C(=CNNc1cccc(Cl)c1)C(=O)OCC 103%
O=C(c1ccccc1F)N1CCN(c2ccccc2)CC1 98.3%
O=C(C1CCN(Cc2nc(Cc3cccc(F)c3)no2)CC1)N1CCOCC1 100%
COC(=O)c1ccc(/C=N\NC(=O)c2ccc(C)cc2Cl)cc1 103%
CCNC(=O)c1ccccc1-c1nc(-c2ccccc2Cl)no1 98.6%
O=C(OCC(=O)N1CCN(C(=O)c2ccco2)CC1)c1cc(-c2ccc(Cl)c(Cl)c2Cl)nc2ccccc12 115%
c1ccc(CSc2ccc(-c3ccccn3)nn2)cc1 97.3%
N#C/C(=C\c1c(N2CCCCCC2)nc2ccccn2c1=O)C(=O)NCc1ccco1 96.9%
Cc1ccc(Nc2c(-c3ccccn3)nc3ccc(C)cn23)cc1 105%
Cc1ccc(-c2csc3ncn(Cc4ccc(C(=O)O)cc4)c(=O)c23)cc1C 106%
CCOC(=O)c1ccc(NC(=O)CCc2nc(-c3ccc(Cl)cc3)no2)cc1 105%
O=C(Nc1cc(Sc2ccccn2)cc([N+](=O)[O-])c1)c1ccc([N+](=O)[O-])cc1 107%
O=C1c2ccccc2C(=O)N1OS(=O)(=O)c1ccc(F)cc1 121%
Cc1ccc(N2CCN(C(=O)c3ccccc3Br)CC2)c(C)c1 96.9%
CCCc1[nH]nc2c1C1(C(=O)N(C(C)C)c3ccccc31)C(C#N)=C(N)O2 (stereo not given) 98.6%
COC(=O)Cn1nc(-c2ccccc2)c2cc(Cl)ccc21 114%
O=C1C(Cl)=C(NCCc2ccccc2)C(=O)N1CCc1ccccc1 106%
O=c1c(-c2ccc(Cl)cc2)[n+]([O-])c2ccccc2n1O 92.1%
CCc1ccccc1OCc1nnc(N)s1 100%
Cc1ccc(/C=C2/SC(=S)N(C3CCCCC3)C2=O)o1 98.8%
O=C(Cn1cc(/C=C\[N+](=O)[O-])c2ccccc21)Nc1ccccc1 99.7%
Cc1nnc(NC(=O)c2ccc(S(=O)(=O)N3CCCCCC3)cc2)o1 100%
